Among all 220,000 compounds or so, about 2,000 (0.91%) were called active. Another 2% or so got no clear call; they are omitted. The list is a sample of the results. Entries with a potency or affinity are not part of this list. A number with no mark means an inactive call. Rule as the data show it: inconclusive = inhibition above about 80% without an active follow-up result; inactive = below that; test concentration not stated here.

This test can be described thus: M. tuberculosis H37Rv growth inhibitors, H37Rv strain (AID 1626).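 Also: bacteria incubated seven days before Alamar blue readout; 0% = bacteria only wells and 100% = bacteria with antibiotic wells.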 The conditions noted are these: hits give high values, concentration not given here.
As a reminder, the inhibition is the drop in the measured response relative to a control, in per cent. On to `O=C(CN1C(=O)c2ccccc2C1=O)Nc1cccc2cccnc12`, for which the inhibition was 7.46%.
With `CC1=CC(C)(C)N(C(=O)CSc2nncn2C)c2ccccc21`, the inhibition was 4.36%.
As to `C=CCN(CC=C)S(=O)(=O)c1ccc(NC(=S)NC(=O)/C=C/c2cccc3ccccc23)cc1`, the inhibition was 2.67%.
In the case of `CC(C)(C)OC(=O)NNC(=S)NCc1ccc(Cl)cc1`, the inhibition was -13%.
Turning to `CCc1ccc2[nH]c(=O)c(CN(Cc3ccccc3OC)C(=O)Nc3ccccc3OC)cc2c1`, the inhibition was 7.78%.
On to `CC1CCN(C(=O)CSc2nnc(-c3cccnc3)n2C2CCCCC2)CC1`, for which the inhibition was -2.09%.
Take `COc1cc(-c2cc(C(=O)Nc3ccc(S(=O)(=O)Nc4ncccn4)cc3)c3ccccc3n2)cc(OC)c1OC`: the inhibition was 40.2%.
Consider `Cc1cc(C)cc(OCc2nnc(SCC(=O)N3CCN(c4ccccc4)CC3)o2)c1`, for which the inhibition was -4.78%.
Consider `Cc1cccc(C(=O)c2c(N)sc3c2CCC(C)C3)c1` (centres undefined), for which the inhibition was 5.18%.
With `CCOc1ccc(S(=O)(=O)NCCN2CCOCC2)c2ccccc12`, the inhibition was -4.29%.
With `CCOC(=O)C1(CC2CCCCO2)CCN(C(=O)Nc2ccccc2SC)CC1` (centres undefined), the inhibition was 6.6%.
Consider `CCC(=O)N1CCN(c2c(Cl)cccc2[N+](=O)[O-])CC1`, for which the inhibition was 4.63%.
The result for `CCCCN(CC)CCCNC(=S)Nc1ccc2nc3n(c(=O)c2c1)CCCCC3` reads -5.11%.
As for `O=C(COC(=O)c1n[nH]c2ccccc12)Nc1ccccc1`, the inhibition was -10.9%.
Consider `O=C(NCCN1CCOCC1)c1ccc(Cl)cc1[N+](=O)[O-]`, for which the inhibition was -10.2%.
The result for `O=C(NCCCN1CCOCC1)c1cc(Cl)ccc1[N+](=O)[O-]` reads -3.28%; that for `O=C(NCCCN1CCOCC1)c1ccc(Cl)cc1[N+](=O)[O-]`, -0.73%.
To `O=C(NCCN1CCOCC1)c1ccccc1[N+](=O)[O-]` belongs 1.9%.
To `COc1ccc(CNC(=O)COC(=O)c2n[nH]c3ccccc23)cc1` belongs 10.8%; to `Cc1ccc(SC[C@H](CC(C)C)N2CCN(CCc3ccccc3)CCC2=O)cc1`, 16.3%.
On to `CCOc1ccccc1-c1n[nH]c(=S)o1`, for which the inhibition was 6.98%.
Regarding `COCCOC(=O)C1=C(C)NC(=O)NC1c1c(Cl)nc2c(C)cccn2c1=O` (centres undefined), the inhibition was -7.69%.
Turning to `Cc1noc(C)c1S(=O)(=O)N1CCCC(C(=O)c2cccc(OC(C)C)c2)C1` (centres undefined), the inhibition was 0%.
For the molecule `Cc1nc2cc(C(=O)OCC(=O)NC3CCS(=O)(=O)C3)ccc2n1-c1ccccc1` (centres undefined), the inhibition is -9.28%.
For the molecule `Cc1nc2cc(C(=O)OCC(=O)NC(C)C(C)C)ccc2n1-c1ccccc1` (centres undefined), the inhibition is -6.92%.
The result for `CCCOc1ccc(/C(O)=C2/C(=O)C(=O)N(CCCOC)C2c2ccncc2)cc1` (centres undefined) reads -0.21%.
Turning to `COCCCNS(=O)(=O)c1ccc2c(c1)OCCO2`, the inhibition is -7.88%.
For `CC(C)c1nc2sc3ccccc3c(=O)c2c(=O)n1Cc1ccccc1`, the inhibition is -7.18%.
On to `Nc1ccc(C#Cc2c(-c3ccsc3)oc3ccc(N4CCOCC4)cc23)cc1`, for which the inhibition was 61.1%.
With `COc1ccc(-c2ccc3oc(-c4ccc(OC)cc4)c(C#CC4(O)CCCCC4)c3c2)cc1`, the inhibition is 18.4%.
Turning to `COc1ccc(-c2oc3ccc(N4CCOCC4)cc3c2C#CC2(O)CCCCC2)cc1`, the inhibition is 89.2%.
As to `COc1ccc(C#Cc2c(-c3ccsc3)oc3ccc(-c4cc(OC)c(OC)c(OC)c4)cc23)cc1`, the inhibition was 0.45%.
For the molecule `CCOc1ccc(C(c2c(NC(=O)c3ccccc3)sc(C)c2C)N2CCN(C)CC2)cc1` (centres undefined), the inhibition was 17.1%.
With `c1ccc(C(c2ccccc2)N2CCN(C(c3ccccn3)c3nnnn3C3CCCC3)CC2)cc1` (centres undefined), the inhibition was 6.45%.
Regarding `COc1cc(OC)c2c(=O)cc(-c3cccnc3)oc2c1`, the inhibition was -11.6%.
On to `CSc1sc(-c2n[nH]c(=S)n2C)c2c1C=CCC2`, for which the inhibition was 5.83%.
Take `COC(=O)c1c(NC(=O)c2ccccc2)sc(Cc2ccccc2)c1C`: the inhibition was -9.2%.
The result for `COC(=O)c1c(NC(=O)c2ccccc2)sc(C(N)=O)c1C` reads -3.85%; that for `CC(O)CCC(=O)NNC1CC(=O)N(c2ccccc2)C1=O` (centres undefined), -8.86%; that for `C=CCN(c1ccccc1)S(=O)(=O)c1cccc(C(=O)O)c1`, -12.8%.
To `Cc1ccc(-n2nnnc2Sc2nc([N+](=O)[O-])nn2C)cc1` belongs 0.83%; to `Cc1ccc(C)c(-n2nnnc2Sc2nc([N+](=O)[O-])nn2C)c1`, -10.2%; to `Cc1ccc(C2(c3noc(CN4CCC(c5ccncc5)CC4)n3)CCCC2)cc1`, 13.7%.
For the molecule `O=C(O)c1ccc(N/N=C/C2=C(N3CCOCC3)C(=C\c3ccccc3)/CC2)cc1`, the inhibition is -3.9%.
The result for `O=CC1=C(N2CCOCC2)/C(=C\c2ccccc2)CC1` reads 0.77%; that for `CC(=O)Nc1ccc(NC(=O)/C=C/c2cccc(C(F)(F)F)c2)cc1`, 0.39%; that for `CCc1ccc2c(c1)C(c1ccncc1)=NNC(c1ccccc1)=N2`, 8.68%.
To `CCCC(=O)Nc1nnc(SCC(=O)Nc2ccc3c(c2)OCO3)s1` belongs 5.81%.
To `CN1CCN(C(=O)c2ccc(CSc3nc4ccncc4n3Cc3ccc(F)cc3)cc2)CC1` belongs -0.01%; to `COc1ccc2nc(C)cc(C(=O)O)c2c1`, 0.85%.
For the molecule `O=C(CN1CCN(C/C=C/c2ccccc2)CC1)Nc1ccccc1C(=O)NC1CC1`, the inhibition is -0.65%.
Regarding `O=C(CN1CCN(C/C=C/c2ccccc2)CC1)Nc1ccc(F)cc1F`, the inhibition is -0.62%.
Turning to `COc1ccccc1NC(=O)C(C)N1CCN(C/C=C/c2ccccc2)CC1` (centres undefined), the inhibition is 11.9%.
In the case of `O=C(COc1ccccc1)N1CCN(C/C=C/c2ccccc2)CC1`, the inhibition is -6.49%.
On to `O=C(COc1ccc(Cl)cc1)N1CCN(C/C=C/c2ccccc2)CC1`, for which the inhibition is 0.36%.
To `COc1ccc(C)cc1NC(=O)CN1CCN(C/C=C/c2ccccc2)CC1` belongs -3.7%; to `Cc1n[nH]c(=O)nc1NCc1ccc(Cl)cc1`, 0.09%.
Take `CC(C)(C)NC(=O)COC(=O)CCC(=O)c1ccc(F)cc1`: the inhibition is -0.61%.
The result for `Cc1ccc(/C=N/NC(=O)CNC(=O)c2ccc(S(=O)(=O)N(C)C)cc2)cc1` reads -4.56%; that for `Cc1ccnc(NS(=O)(=O)c2ccc(NC(=O)/C=C/c3cccs3)cc2)n1`, 11.1%; that for `CCOC(=O)C1C(c2ccccc2)NC(=S)NC1(C)O` (centres undefined), 1.27%.
As for `COc1ccc(Nc2ncc(C(=O)O)c3ccccc23)cc1`, the inhibition is 5.05%.
As to `Cc1cc2ccc(C)c(C)c2nc1SCC(=O)c1cccs1`, the inhibition was -3.91%.
On to `Nc1nc(NCC2CCCO2)nc(NCC2CCCO2)c1[N+](=O)[O-]` (centres undefined), for which the inhibition is -0.89%.
For `O=C(CCCCCN1C(=O)C2C3C=CC(C3)C2C1=O)Nc1nccs1` (centres undefined), the inhibition is -6.21%.
Take `CCc1cccc(C)c1NC(=S)N1CCCCC1c1cccnc1` (centres undefined): the inhibition is 1.2%.
Consider `COC(=O)C(C#N)c1nc2ccccc2nc1N1CCN(Cc2ccc3c(c2)OCO3)CC1` (centres undefined), for which the inhibition is -4.28%.
Take `CC(C)COC(=O)C(C#N)c1nc2ccccc2nc1N1CCN(Cc2ccc3c(c2)OCO3)CC1` (centres undefined): the inhibition is 2.75%.
In the case of `CC(N=C1NC(C)(C)Cc2ccccc21)C(=O)O` (centres undefined), the inhibition is -3.94%.
Turning to `Cn1c(Cn2c(=O)sc3ccccc32)nnc1SCC(=O)NC1CCCC1`, the inhibition is -8.44%.
Turning to `Cc1cc(C)n(C(=O)c2ccc([N+](=O)[O-])cc2N)n1`, the inhibition is -10.3%.
Take `Cc1cc(C)n(C(=O)c2ccccc2[N+](=O)[O-])n1`: the inhibition was 6.43%.
The result for `CC1C=CCC2C(=O)N(c3ccc(Cl)cc3O)C(=O)C12` (centres undefined) reads 10.7%.
As to `COc1ccc2nc(/N=C(\N)NC(=O)C(C)(C)C)nc(C)c2c1`, the inhibition was 14.9%.
As to `Cc1ccc2nc(/N=C(\N)NC(=O)N3c4ccccc4Sc4ccccc43)nc(C)c2c1`, the inhibition is 94.5%.
Turning to `COc1ccc(CN(CC2CCC(C(=O)O)CC2)C(=S)Nc2cc(C)ccc2C)cc1` (centres undefined), the inhibition was 4.91%.
Regarding `O=C(NC1CSC/C1=N\O)c1ccccc1` (centres undefined), the inhibition is -2.37%.
Regarding `COc1ccc(/C=C/C(=O)c2ccc(Cl)cc2)c(OC)c1`, the inhibition is 7.24%.
`O=C(/C=C/c1ccccc1Cl)c1ccc(O)cc1`: the inhibition is 36.8%.
On to `COc1ccccc1/C=C/C(=O)c1ccccc1`, for which the inhibition is 5.69%.
On to `COc1ccccc1/C=C/C(=O)c1ccc(Cl)cc1`, for which the inhibition was 19.9%.
In the case of `Cc1nc2nc(SCC(=O)C(C)(C)C)[nH]c2cc1Br`, the inhibition is -3.7%.
Consider `CC(C)(C)c1cc(NC(=O)c2cccc([N+](=O)[O-])c2)no1`, for which the inhibition is 4.63%.
As to `CC1(c2nnc(-c3ccccc3)o2)CC(c2ccc(F)cc2)=NO1` (centres undefined), the inhibition was -2.41%.
The result for `CCOC(=O)c1ccc(N=c2sc(C(=O)OC)cc(=O)n2-c2ccc(C(=O)OCC)cc2)cc1` reads 63.5%.
For the molecule `COC(=O)c1ccc(N=c2sc(C(=O)OC)cc(=O)n2C)cc1`, the inhibition was 7.67%.
`COc1c(F)c(F)c(C(=O)O)c(Nc2cc(C)cc(C)c2)c1F`: the inhibition is -9.39%.
To `O=c1cc(-c2ccccc2F)oc2ccccc12` belongs -6.27%.
Regarding `O=c1cc(-c2ccc(F)cc2)oc2ccccc12`, the inhibition was -4.83%.
In the case of `N#Cc1cccc(NC(=O)CC2CCCCC2)c1`, the inhibition is 1.61%.
For `Cc1ccc(N2C(=O)NC(=O)/C(=C\c3ccc(N4CCOCC4)cc3)C2=O)cc1`, the inhibition is -2.37%.
To `CS(=O)(=O)N1CCn2c1nc1ccccc12` belongs -12.2%; to `COc1ccc(C2C(C#N)=C(C)NC3=C2C(=O)CC(C)(C)C3)cc1` (centres undefined), 6.62%.
For the molecule `CC1=C(C#N)C(c2cccnc2)C2=C(CC(c3ccc(Cl)cc3)CC2=O)N1` (centres undefined), the inhibition is 5.84%.

The values are drawn from PubChem BioAssay AID1626 (SRMLSC, 2009).
